Data: PubChem BioAssay (NCATS)
Results filed as inconclusive are left out. A call without a number means that no potency is given here. Active and inactive are the calls of the source. Calls come from the whole dose curve; as a rule, active = well fitted curve in the direction sought with a large enough effect; inconclusive = small, poorly fitted or top-dose-only effect, or another doubt; inactive = no such curve, though single readings can be large; an effect the other way counts as inactive or inconclusive.

Assays:
[1] = target: N-terminal Xaa-Pro-Lys N-methyltransferase 1 (Homo sapiens) (UniProt Q9BV86); test: qHTS Assay for Inhibitors of N-terminal methyltransferase 1 (NTMT1): LOPAC validation of the NTMT1 SAHH-coupled ThioGlo3 Assay (AID 1347143);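 note: SAH from peptide methylation measured as thiol fluorescence via SAHH coupling and ThioGlo3; nearly all actives have a fitted effect of over 70% in size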; note: potency is the fitted concentration of half-maximal effect
Sequence of N-terminal Xaa-Pro-Lys N-methyltransferase 1 (Homo sapiens) (Q9BV86 whole entry, looked up): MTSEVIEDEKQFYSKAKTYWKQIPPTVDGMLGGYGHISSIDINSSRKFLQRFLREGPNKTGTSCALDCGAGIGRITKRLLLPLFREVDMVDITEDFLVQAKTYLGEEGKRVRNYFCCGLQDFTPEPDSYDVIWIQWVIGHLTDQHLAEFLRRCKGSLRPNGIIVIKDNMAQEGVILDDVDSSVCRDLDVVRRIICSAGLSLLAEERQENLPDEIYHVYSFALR
Method in brief: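 NTMT1 125nM + cpds (various conc.), 1 min RT; add SAM 100uM/SAHH 10uM/ThioGlo3 15uM (addition mix). SAHH-coupled thiol detection, Ex340/Em450, t0 and 30 min RT; signal normalized to background. LOPAC 1280-cpd pilot.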

[2] = tested on: Zika virus NS2B-NS3 protease (unlinked); test: Optimization of GU AMC qHTS for Zika virus inhibitors: Unlinked NS2B-NS3 protease assay (AID 1347151); note: nearly all actives have a fitted effect of over 80% in size; note: potency is the fitted concentration of half-maximal effect
Method in brief: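 In this qHTS, compounds acted on 25 nM unlinked Zika NS2B–NS3 in pH 8.0 Tris/Tween buffer. Cleavage of an AMC peptide ran 15 min at room temperature, to about 20% conversion.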

[3] = tested on: Zika virus NS2B-NS3 protease; test: Primary screen GU AMC qHTS for Zika virus inhibitors (AID 1347154); note: nearly all actives have a fitted effect of over 70% in size
Method in brief: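 Fluorogenic AMC-substrate cleavage by noncovalent NS2B-NS3 protease complex (25 nM, pH 8.0 Tris buffer with Tween 20) followed for 15 minutes at room temperature (~20% conversion). Percent inhibition from ex340/em450 signal change, fitted by 4-parameter Hill equation.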

[4] = target: Lysine-specific demethylase 5B (Homo sapiens) (UniProt Q9UGL1); test: Optimization screen for KDM5B Histone Demethylases FDH coupled qHTS against the LOPAC library (AID 1347166)
Sequence of Lysine-specific demethylase 5B (Homo sapiens) (Q9UGL1 whole entry, looked up): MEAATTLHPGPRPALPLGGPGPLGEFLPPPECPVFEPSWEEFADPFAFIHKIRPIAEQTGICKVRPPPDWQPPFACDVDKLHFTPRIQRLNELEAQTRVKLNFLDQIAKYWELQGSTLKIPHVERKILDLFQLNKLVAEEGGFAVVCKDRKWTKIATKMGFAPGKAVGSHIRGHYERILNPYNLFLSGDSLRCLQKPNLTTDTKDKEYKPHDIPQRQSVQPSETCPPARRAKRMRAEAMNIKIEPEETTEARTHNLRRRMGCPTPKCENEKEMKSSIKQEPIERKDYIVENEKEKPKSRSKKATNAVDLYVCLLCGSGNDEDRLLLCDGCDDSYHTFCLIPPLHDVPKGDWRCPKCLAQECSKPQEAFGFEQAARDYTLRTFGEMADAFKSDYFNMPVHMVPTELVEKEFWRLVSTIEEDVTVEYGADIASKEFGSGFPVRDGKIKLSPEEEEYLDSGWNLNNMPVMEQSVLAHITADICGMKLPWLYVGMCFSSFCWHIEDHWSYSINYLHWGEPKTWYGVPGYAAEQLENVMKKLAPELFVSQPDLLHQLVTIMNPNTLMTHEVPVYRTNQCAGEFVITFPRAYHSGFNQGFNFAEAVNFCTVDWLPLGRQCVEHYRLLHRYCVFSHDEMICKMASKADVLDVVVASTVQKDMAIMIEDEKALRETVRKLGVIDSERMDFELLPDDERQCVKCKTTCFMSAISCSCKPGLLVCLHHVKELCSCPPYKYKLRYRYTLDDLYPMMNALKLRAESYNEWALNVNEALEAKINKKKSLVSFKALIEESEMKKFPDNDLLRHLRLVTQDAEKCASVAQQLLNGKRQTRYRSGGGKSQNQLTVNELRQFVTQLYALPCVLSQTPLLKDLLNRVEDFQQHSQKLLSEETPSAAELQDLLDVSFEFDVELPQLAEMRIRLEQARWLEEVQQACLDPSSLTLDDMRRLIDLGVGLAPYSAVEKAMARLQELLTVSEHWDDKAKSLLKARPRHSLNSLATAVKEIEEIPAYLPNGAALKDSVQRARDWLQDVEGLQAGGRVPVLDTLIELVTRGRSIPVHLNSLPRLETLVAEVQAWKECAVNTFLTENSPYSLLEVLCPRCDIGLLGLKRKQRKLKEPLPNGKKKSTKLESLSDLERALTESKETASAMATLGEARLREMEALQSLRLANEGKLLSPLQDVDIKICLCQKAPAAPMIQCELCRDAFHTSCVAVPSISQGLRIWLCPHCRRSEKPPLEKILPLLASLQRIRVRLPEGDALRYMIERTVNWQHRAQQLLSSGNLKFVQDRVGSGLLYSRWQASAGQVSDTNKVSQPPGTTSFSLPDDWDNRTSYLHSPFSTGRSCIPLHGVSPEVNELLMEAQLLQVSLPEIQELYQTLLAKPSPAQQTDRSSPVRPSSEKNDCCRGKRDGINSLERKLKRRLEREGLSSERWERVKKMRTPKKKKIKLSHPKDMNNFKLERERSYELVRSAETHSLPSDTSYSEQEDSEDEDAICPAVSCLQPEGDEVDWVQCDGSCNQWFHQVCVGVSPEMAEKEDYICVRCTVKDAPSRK
Method in brief: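 KDM5BDeltaAP (200nM final) in 50mM HEPES pH 7.5, 0.01% Tween-20 was preincubated with compound for 10 min at room temperature. A substrate mix of 12.5uM H3K4Me3, 25uM a-ketoglutarate, ascorbate, Fe2+, NAD+ and formaldehyde dehydrogenase was then added. NADH fluorescence (340/450 nm) was read initially and after 30 min.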

[5] = tested on: Zika virus NS2B-NS3 protease (unlinked complex); test: Confirmatory screen GU AMC qHTS for Zika virus inhibitors (AID 1347153); note: nearly all actives have a fitted effect of over 70% in size
Method in brief: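 Unlinked NS2B-NS3 complex (25 nM) in 10 mM Tris-HCl pH 8.0, 0.01% Tween 20 preincubated 15 min with compound, then 10 microM Bz-Nle-KRR-AMC (Km 18.3 µM). Fluorescence change over 15 min, normalized, Hill-fitted.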

[6] = Confirmatory screen NINDS Rhodamine qHTS for Zika virus inhibitors (AID 1347161); note: potency is the fitted concentration of half-maximal effect; nearly all actives have a fitted effect of over 60% in size
Method in brief: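 In 10 mM Tris-HCl pH 8.0 containing 0.01% Tween 20, linked NS2B-NS3 protease (25 nM final) is exposed to test compounds for 15 min. Cleavage of 1.5 microM Rhodamine110 substrate is tracked by fluorescence over 15 min.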

[7] = tested on: Zika virus NS2B-NS3 protease (linked); test: 384 well plate NINDS AMC confirmatory qHTS for Zika virus inhibitors (AID 1347163); settings: Recombinant NS2B-NS3 protease, Ac-VKTGKR-AMC fluorescence; note: potency is the fitted concentration of half-maximal effect; nearly all actives have a fitted effect of over 50% in size
Method in brief: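 Fluorescence at 355/460 nm was read after 25 minutes of cleavage of 30 microM Ac-VKTGKR-AMC at room temperature, in the dark. Before substrate addition, compounds (up to 1 mM final) sat ~15 minutes with 5, 30 or 60 nM linked protease. Signals were normalized to no-enzyme and no-inhibitor wells.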

[8] = tested on: Zika virus NS2B-NS3 protease (linked construct); test: 384 well plate NINDS Rhodamine confirmatory qHTS for Zika virus inhibitors (AID 1347164); note: potency is the fitted concentration of half-maximal effect; nearly all actives have a fitted effect of over 65% in size
Description: Description: Assay Submitters (PI): Avindra Nath, Ph.D., National Institute of Neurological Disorders and Stroke (NINDS), Bethesda, MD Radhakrishnan Padmanabhan, Ph.D., Georgetown University (GU), Washington D.C. Zika Virus causes congenital defects, including microcephaly and is associated with Guillain-Barre syndrome, eningoencephalitis and myelitis in infected adult. […] Using a target-based approach, we hope to establish a screening paradigm to uncover novel, cell-active NS2B-NS3 protease (Zika Virus) specific inhibitors from NCATS' collection of small molecules using qHTS. […] Four assay panel was created to identify potential Zika Virus inhibitors. Namely, (1) GU unlinked NS2B-NS3 AMC tagged protease qHTS, (2) GU unlinked NS2B-NS3 Rhodamine tagged protease qHTS, (3) NINDS linked NS2B-NS3 AMC tagged protease qHTS, (4) NINDS linked NS2B-NS3 Rhodamine tagged protease qHTS. Active compounds are validated using a secondary assay in 384 well plate format. Early Translation Branch (ETB) National Center for Advancing Translational Sciences (NCATS), Rockville, MD National Institute of Health (NIH), Bethesda, Maryland
384-well NINDS Rhodamine Assay: The protease was diluted to 7.5 nM, 40.9 nM, or 82 nM in assay buffer and dispensed into a 96-well PCR plate (Applied Biosystems); 20 or 22 microL was transferred to a black 384-well assay plate (final protease concentration of 5 nM, 30 nM, or 60 nM, respectively). Compounds (3 microL, 1 microM - 10 mM, DMSO) were diluted and transferred to the assay plate (final concentrations ranged from 100 nM to 1 mM). Compounds were incubated with protease for ~15 minutes. The substrate, Rhodamine 110 (Ac-LKRR-Rd; Genscript), was dissolved in DMSO to a concentration of 6 mM and further diluted into assay buffer to a working concentration of 180 microM, then dispensed into a 384-well preparation plate (Eppendorf). A multichannel repeat pipettor was used to add 3 or 5 microL of substrate to the assay plate to give a final concentration of 10 microM. The plate was incubated in the dark at room temperature. After 25 minutes, the fluorescence intensity (excitation: 485 nm, emission: 538 nm) was measured and normalized to no-enzyme and no-inhibitor controls. Aprotinin39 (VWR) was used as an intraplate control.

[9] = HepG2 cells viability qHTS for Zika virus inhibitors (AID 1347168)
Method in brief: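 Luminescent ATP readout (CellTiter Glo) after 30 min at 37 degrees C gives viability; cells in DMEM + 4% FBS were treated 24 to 48 hours with compound, following overnight attachment.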

[10] = Tertiary RLuc qRT-PCR qHTS assay for Zika virus inhibitors (AID 1347169); note: top concentration of the series differs between compounds; nearly all actives have a fitted effect of over 55% in size
Method in brief: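 Inhibition of ZIKV-RLuc replication in Vero cells, read as Renilla luminescence 1-1.5 hrs after live-cell substrate addition, following 48-72 hrs infection at MOI 1-2 in presence of compound.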

NC(=O)C1=CN(C2OC(COP(=O)(O)OP(=O)(O)OC[C@H]3O[C@@H](n4cnc5c(N)ncnc54)[C@H](OP(=O)(O)O)C3O)C(O)C2O)C=CC1 (some centres undefined)
Potency [1]: inactive

CNC(=O)[C@H]1O[C@@H](n2cnc3c(NCc4ccc(N)cc4)ncnc32)[C@H](O)C1O (some centres undefined)
Potency [1]: inactive

CN=c1nc(-c2ccccc2)n(-c2ccccc2)s1
Potency [1]: 0.316 µM (active)
Potency [2]: inactive

CCOC(=O)C1=C(C)NC(C)=C(C(=O)OCC)C1c1c(F)c(F)c(F)c(F)c1F
Potency [1]: 79.4 µM (active)
Potency [2]: 23.8 µM (active)

CNCC[C@H](Oc1ccc(C(F)(F)F)cc1)c1ccccc1
Potency [1]: inactive
Potency [2]: inactive
Potency [3]: inactive
outcome [4]: inactive

CC(=O)/C=C1\C(=O)N(C)c2ccccc21
Potency [1]: 28.2 µM (active)
Potency [2]: inactive

OC[C@H]1O[C@@H](n2cnc3c(NC4CCCCC4)ncnc32)[C@H](O)[C@@H]1O
Potency [1]: inactive
Potency [2]: inactive
Potency [3]: inactive
outcome [4]: inactive

N[C@@H](CC(=O)O)C(=O)O
Potency [1]: inactive
Potency [2]: inactive
Potency [3]: inactive
outcome [4]: inactive

CCCCCCCCCCCCCCCCCCN(CCCCCCCCCCCCCCCCCC)CCCN(CCO)CCO
Potency [1]: inactive
Potency [2]: inactive

O=C(/C=C/c1ccc(O)cc1)c1ccc(O)cc1O
Potency [1]: 44.7 µM (active)
Potency [2]: inactive

O=C(O)CNC(=O)C(CS)Cc1ccccc1 (centres undefined)
Potency [1]: inactive
Potency [2]: inactive
Potency [3]: inactive
outcome [4]: inactive

COc1cc2c(CCNC(C)=O)c[nH]c2cc1Cl
Potency [1]: inactive
Potency [2]: inactive
Potency [3]: inactive
outcome [4]: inactive

O=C1NC(=O)/C(=C/c2ccc(-c3ccc(F)cc3O)o2)S1
Potency [1]: 44.7 µM (active)
Potency [2]: 21.2 µM (active)
outcome [5]: inactive
Potency [6]: 24.8 µM (active)
Potency [7]: 63.1 µM (active)
Potency [8]: 20 µM (active)
outcome [9]: inactive
Potency [10]: inactive

O=C(Nc1ccncc1)c1cc([N+](=O)[O-])ccc1Cl
Potency [1]: inactive
Potency [2]: inactive
Potency [3]: inactive

CC1CN(S(=O)(=O)c2cccc3cnccc23)CCN1 (centres undefined)
Potency [1]: inactive
Potency [2]: inactive

O=C1NC(O)=NC1(c1ccccc1)c1ccccc1
Potency [1]: inactive
Potency [2]: inactive

Nc1nc2c(ncn2[C@@H]2O[C@H](CO)[C@@H](O)[C@@H]2O)c(=O)[nH]1
Potency [1]: inactive
Potency [2]: inactive

Nc1nc(OCC2CCCCC2)c2[nH]cnc2n1
Potency [1]: inactive
Potency [2]: inactive

CCC(CO)Nc1nc(NCc2ccccc2)c2ncn(C(C)C)c2n1 (centres undefined)
Potency [1]: inactive
Potency [2]: inactive

COc1cc(SC)ccc1C(=O)N1CCC(Cc2ccccc2)CC1
Potency [1]: inactive
Potency [2]: inactive
Potency [3]: inactive
outcome [4]: inactive

O=C(CCc1ccncc1)NNC(=O)N1Cc2ccccc2Oc2ccc(Cl)cc21
Potency [1]: inactive
Potency [2]: inactive

CC(=O)N[C@H](C(=O)O)C(C)(C)SN=O
Potency [1]: inactive
Potency [2]: inactive

O=C(Nc1ccccc1)c1cc([N+](=O)[O-])ccc1Cl
Potency [1]: inactive
Potency [2]: inactive
Potency [3]: inactive
outcome [4]: inactive

O=C(CCSCc1ccco1)NNC(=O)N1Cc2ccccc2Oc2ccc(Cl)cc21
Potency [1]: inactive
Potency [2]: inactive

NC[C@@H]1O[C@H](C23CC4CC(CC(C4)C2)C3)Cc2c1ccc(O)c2O
Potency [1]: 50.1 µM (active)
Potency [2]: inactive
Potency [3]: inactive
outcome [4]: inactive

CC[C@H]1OC(=O)[C@H](C)[C@@H](O[C@H]2C[C@@](C)(OC)[C@@H](O)[C@H](C)O2)[C@H](C)[C@@H](O[C@@H]2O[C@H](C)C[C@H](NC)[C@H]2O)[C@](C)(O)C[C@@H](C)CN(C)[C@H](C)[C@@H](O)[C@]1(C)O
Potency [1]: inactive
Potency [2]: inactive

CCNC(=O)[C@H]1O[C@@H](n2cnc3c(N)nc(NCCc4ccc(CCC(=O)O)cc4)nc32)[C@H](O)C1O (some centres undefined)
Potency [1]: inactive
Potency [2]: inactive

CC(C)NC[C@@H](O)c1ccc(O)c(O)c1
Potency [1]: 50.1 µM (active)
Potency [2]: inactive

CC(C)(C)c1ccc(S(=O)(=O)/C=C/C#N)cc1
Potency [1]: 4.47 µM (active)
Potency [2]: inactive

Nc1ccn([C@H]2O[C@H](CO)[C@@H](O)C2(F)F)c(=O)n1
Potency [1]: inactive
Potency [2]: inactive

COCCOc1cc2nc[nH]c(=O)c2cc1OCCOC
Potency [1]: inactive
Potency [2]: inactive

O=C1NCc2c1c1c3ccccc3[nH]c1c1[nH]c3ccccc3c21
Potency [1]: 79.4 µM (active)
Potency [2]: 23.8 µM (active)

CCCCCCCCc1ccc(-c2ccc(C(=O)O)cc2)cc1
Potency [1]: 50.1 µM (active)
Potency [2]: 11.9 µM (active)
Potency [3]: inactive

Oc1cc(O)cc(/C=C/c2ccc(O)c(O)c2)c1
Potency [1]: 35.5 µM (active)
Potency [2]: 23.8 µM (active)

Cn1ncc(S(=O)(=O)Cc2ccccc2)c(Br)c1=O
Potency [1]: 44.7 µM (active)
Potency [2]: inactive

COCCOc1cc2ncnc(Cl)c2cc1OCCOC
Potency [1]: inactive
Potency [2]: inactive
